Results published in PubChem BioAssay (NCI).
Where “and” joins values, the source holds several entries; their conditions need not be identical. Equal entries are not always repeated. This is part of a sample that, as a whole, favours compounds with a hit. Of some 83,000 tested, about 20% had one in any assay.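 Single-concentration screen, 48 h exposure, 96-well plates. Endpoint: percent growth. Below 10 = active.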 Calls of active or inactive are those of the source.

Test system: HL-60(TB) leukemia
Experiment: NCI-60 one-dose screen, 48 h (100 = growth as untreated, 0 = no growth, -100 = all killed)
Details: 10 µM unless noted

Compound	growth
O=Nc1c(O)c(Cl)cc2ccccc12	42.7% (inactive)
C1CCC([PH+](C2CCCCC2)C2CCCCC2[PH+](C2CCCCC2)C2CCCCC2)CC1.[Au].[CH-]1CCCCC1C1CCCC[N-]1 (configuration not stated)	-29.9% (active)
COc1cc(NCC(=O)Nc2cc(Nc3ccc(C)cc3)ncn2)c(Cl)c(OC)c1Cl	77.2% (inactive)
CC(=O)N1N=C(c2ccc(C(F)(F)F)c(F)c2)CC1c1[nH]c(C)c(C(=O)NCC(F)(F)F)c1C (configuration not stated)	111% (inactive)
COc1ccc(/C=N/NC(=O)Cn2c(Cc3cccc4ccccc34)nc3ccccc32)cc1	93.2% (inactive)
Cc1nnc(NC(=O)c2nc(S(=O)(=O)Cc3ccc(F)cc3)ncc2Cl)s1	-30.5% (active)
Cc1cnc(N)nc1OCCNC(=O)c1cccc(-c2ccc(S(=O)(=O)Nc3ccc4c(c3)N(C(=O)C3CC3)CCC4)cc2)c1	43.3% (inactive)
COc1ccc(-c2nc(N/N=C/c3c[nH]c4ccccc34)nc(N3CCOCC3)c2C#N)cc1	47.9% (inactive)
COc1cc2ncnc(-n3ncc4cc(NC(=O)Nc5ccc(Cl)c(Cl)c5)ccc43)c2cc1OC	15.3% (inactive)
COc1ccc(-c2cn(-c3cc(OC)c(OC)c(OC)c3)c(=O)n2C(C)=O)cc1	32.2% (inactive)
COc1ccc(C(=O)c2ccc(OC)c(OC)c2OC)cc1	22.3% (inactive) and -8.89% (active)
COc1ccc(C(=O)/C=C/c2cc3ccccc3[nH]c2=O)cc1	33.7% (inactive)
CCn1c(=S)sc2c(Nc3ccc(F)cc3)nc(-c3cccnc3)nc21	81.7% (inactive)
CCOC(=O)/C=C/c1cc2cc(-c3csc4ccccc34)ccc2[nH]1	32.1% (inactive)
CCCCn1c(C)nc2ccc(Nc3nc(N4CCN(C)CC4)nc4nc[nH]c34)cc21	99.8% (inactive)
Cc1cc(N(CCCNc2ccnc3cc(Cl)ccc23)Cc2cccs2)nc(Cl)n1	-3.12% (active)
O=C(Nc1ccc(Oc2ccc(Nc3nc4ccccc4s3)cc2)cc1)Nc1ccc(Cl)c(Cl)c1	21.1% (inactive)
O=C1c2ccccc2C(=O)c2c1ccc1[nH]c(CCl)nc21	-37.4% (active)
O=C(c1ccccc1)c1ccc(Oc2ccc([N+](=O)[O-])cc2[N+](=O)[O-])cc1	43.6% (inactive)

Compound	growth
O=C1Nc2ccc(Cl)cc2C12Nc1cc(Cl)ccc1S2 (configuration not stated)	42.6% (inactive)
COc1cc2nc(-c3ccc(C(F)(F)F)cc3)cc(OCCN3CCCC3)c2cc1OC	66.8% (inactive)
COc1cc(Cn2c(-c3nonc3N)nc3ccccc32)ccc1C	-3.72% (active)
COc1cc(-c2cc(-c3cc4c([nH]c5ccccc54)c(-c4cc(OC)c(OC)c(OC)c4)n3)cc(-c3ccccc3)n2)cc(OC)c1OC	30.9% (inactive)
COc1cccc(-n2cc(-c3nc(Nc4cc(C)[nH]n4)c4ccccc4n3)nn2)c1	48.1% (inactive)
CC(=O)c1cc2c(N)c(C(=O)Nc3ccccc3)sc2nc1C	55.6% (inactive)
CC1(C)CC[C@]2(C(N)=O)CC[C@]3(C)C(=CC[C@@H]4[C@@]5(C)C/C(=C/c6ccncc6)C(=O)C(C)(C)[C@@H]5CC[C@]43C)[C@@H]2C1	-19.2% [100 µM] (active)
Nc1nc(N)c2cc(S(=O)(=O)c3ccccc3)ccc2n1	23.2% (inactive) and 20.7% (inactive)
CC(C)(C)OC(=O)N1CCc2c(sc3ncnc(N/N=C/c4cccc(Br)c4)c23)C1	71.8% (inactive)
COc1ccc(NC(=O)c2cccc(-c3cc(=O)c4c(O)c(OC)c(OC)cc4o3)c2)cc1	130% (inactive)
CCOC(=O)c1nc2c3ccccc3ccn2c1C(=O)OCC	97.1% (inactive)
Oc1c(Br)cc(Cl)cc1C(c1cc(Cl)cc(Br)c1O)C(Cl)(Cl)Cl	9.73% (active)
COc1ccc(-c2ccccc2)cc1C(=O)c1ccc(-c2ccccc2)cc1	71.4% (inactive)
Cc1ccc(N2C(=O)c3cccc4c(N)c(S(=O)(=O)O)cc(c34)C2=O)cc1	88.8% (inactive)
c1ccc(-c2cn3ccnc3c(-c3ccc4ncn(C5CCCCC5)c4c3)n2)cc1	32.9% (inactive)
CC1Cc2c(Cl)ncnc2N(C)c2ccc(F)cc21 (configuration not stated)	91.6% (inactive)
Cc1ccc(=O)[nH]n1	99.9% (inactive) and 102% (inactive)
Cc1cc(/C=C\c2ccc3ccccc3[n+]2C)c(O)c2ncccc12	-22.4% (active)
